MBD2 DNA inh: MBD2-methylated oligo binding inhibition | Q9UBB5 | TR-FRET, MBD2 binding to methylated oligonucleotide | inhibition, % at 4.4 µM | 370,000 compounds, 0.31% hits | AID 686964; in the data active = inhibition above about 13%
Target sequence (Q9UBB5 whole entry, looked up): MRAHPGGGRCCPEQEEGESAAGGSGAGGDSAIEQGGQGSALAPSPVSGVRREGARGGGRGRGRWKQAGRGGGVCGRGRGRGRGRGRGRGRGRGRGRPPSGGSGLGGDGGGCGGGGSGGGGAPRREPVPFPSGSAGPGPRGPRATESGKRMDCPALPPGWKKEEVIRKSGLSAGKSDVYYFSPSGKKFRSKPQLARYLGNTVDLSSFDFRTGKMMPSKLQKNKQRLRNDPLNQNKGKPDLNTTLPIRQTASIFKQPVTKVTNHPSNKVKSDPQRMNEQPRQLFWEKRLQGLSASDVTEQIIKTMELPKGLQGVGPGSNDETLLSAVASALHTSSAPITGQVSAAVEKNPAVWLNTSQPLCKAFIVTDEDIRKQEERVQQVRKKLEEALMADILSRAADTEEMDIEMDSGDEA
UHRF1 MBD2 ctr: UHRF1 methyl-DNA binding inhibition; 370,000 compounds, 0.75% hits; inhibition, % at 4.4 µM; UHRF1 binding to methylated oligo, TR-FRET; AID 687016; in the data active = inhibition above about 21%;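 also: UHRF1 SRA domain binding a hemimethylated CpG hairpin DNA probe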
PLCb3 inh: PLC-beta3 (human) inhibition, primary screen. Q01970. Purified PLC-beta3, fluorogenic substrate, fluorescence. inhibition, % at 12.2 µM. 370,000 compounds, 0.18% hits. AID 720704
PLCg1 inh: blocks human PLC-gamma1 enzyme activity. P19174. inhibition, % at 12.2 µM. AID 720700. purified PLC-gamma1, fluorogenic substrate, fluorescence. 370,000 compounds, 0.84% hits; in the data active = inhibition above about 9.5%
LEDGF integ inh: blocks HIV-1 LEDGF/p75-dependent DNA integration | 370,000 compounds, 0.64% hits | TR-FRET IN-LEDGF/p75 DNA integration, Eu/Cy5 | AID 743269 | inhibition, % at 3.7 µM;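 active = inhibition above the screen-wide mean plus 3 SD, cut at about 13% in these data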;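 also: signal is the Cy5 over europium emission ratio at 671 and 618 nm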
PLCgamma1 ctr: PLC-gamma1 inhibition, counter-screen for PLC-beta3 hits | 3,300 compounds, 3.1% hits | purified PLC-gamma1, fluorogenic substrate, fluorescence | inhibition, % at 12.3 µM | shares compounds with PLCg1 inh | AID 743258; in the data active = inhibition above about 9.5%
PLCbeta3 conf: confirmation of human PLC-beta3 inhibitors; shares compounds with PLCg1 inh; purified PLC-beta3, fluorogenic substrate fluorescence; inhibition, % at 12.3 µM; 3,300 compounds, 1% hits
Large screens that a line does not name were inactive (follow-up assays come after a bar, where shown); ! = a repeat was not active. The list is not random: actives were taken first. Their share in the collection is about 2.3%. Rule as the data show it, unless noted: active = inhibition above about 11%; inactive = the rest.

Cc1ccc(-c2nc(N)n(C(=O)c3cccnc3)n2)cc1	PLCg1 inh 12 | PLCgamma1 ctr inactive | PLCbeta3 conf inactive
CC(C)C1N=C(NC(=O)OCc2ccccc2)NC1=O (centres undefined) (tested in a mixture with another compound)	none
O=C(OC12CCCN(C1)/C(=C/c1cccc(Cl)c1)C2)c1ccc(Cl)cc1 (centres undefined)	none
COc1ccc(-c2noc3c2-c2nc(C(C)C)sc2CC3)cc1	PLCg1 inh 11 | PLCgamma1 ctr inactive | PLCbeta3 conf inactive
O=c1[nH]c(Nc2ccccn2)cc2ccccc12	none
O=C(Nc1cc2c(cc1[N+](=O)[O-])OCCO2)c1cccnc1	PLCg1 inh 10.1 | PLCgamma1 ctr inactive | PLCbeta3 conf inactive
CC(=O)NC[C@H]1O[C@@H](n2ccc(N)nc2=O)[C@H](O)[C@@H]1O	PLCg1 inh 10.0 | PLCgamma1 ctr inactive | PLCbeta3 conf inactive
Fc1cccc(CNC2CCC23CCC(c2ccccc2)CC3)c1 (centres undefined)	none
O=[N+]([O-])c1ccc(OC[C@@H](O)CN2CCC(C(O)(c3ccccc3)c3ccccc3)CC2)c(Cl)c1	none
Cc1nc(C(F)(F)F)ccc1C(=O)N1CCC1(C)C(=O)NS(=O)(=O)c1cccc(F)c1 (centres undefined)	none
CNC(=O)[C@@H]1CC=C[C@@H]2CCN(c3ccccc3)C(=O)[C@@H]21	none
COc1ccc2c(c1)CO[C@H]([C@H](O)COC(C)=O)[C@H]2/C=C/c1ccccc1	none
COc1ccccc1C(=O)Nc1ccc(C)cc1C(=O)c1ccccc1	PLCg1 inh 9.7 | PLCgamma1 ctr inactive | PLCbeta3 conf inactive
O=S1(=O)C[C@@H](N2CC[C@@H](O)C2)[C@H](COCc2ccccc2)N1	PLCg1 inh 10.2 | PLCgamma1 ctr inactive | PLCbeta3 conf inactive
Cc1ccc(C)c(OCc2nc(-c3cccnc3)no2)c1	PLCg1 inh 9.8 | PLCgamma1 ctr inactive | PLCbeta3 conf inactive
Cc1ccc(CCN2CC(C(=O)NCc3cccnc3)CC2=O)cc1 (centres undefined)	PLCg1 inh 12 | PLCgamma1 ctr inactive | PLCbeta3 conf inactive
COc1ccc(S(=O)(=O)Nc2cccc(S(=O)(=O)NC3=NCCC3)c2)cc1[N+](=O)[O-]	none
O=C(c1cccc(S(=O)(=O)N2CCCCCC2)c1)N1CCN(c2ccccc2F)CC1	none
Cc1nc(C(F)(F)F)ccc1C(=O)N1CCC1(C)C(=O)NS(=O)(=O)c1ccc2c(c1)CCO2 (centres undefined)	PLCg1 inh 10 | PLCgamma1 ctr inactive | PLCbeta3 conf inactive
Oc1ccc(C[C@@H]2CNCCN2CCCCC2CCCCC2)cc1	PLCb3 inh 14.2 | PLCgamma1 ctr inactive | PLCbeta3 conf inactive
COc1ccc(-c2noc3c2-c2nc(-c4ccc(Br)cc4)sc2CC3)cc1	PLCg1 inh 14 | PLCgamma1 ctr inactive | PLCbeta3 conf inactive
CC(C)(C)NC(=O)NC(=O)COC(=O)Cc1c(Cl)cccc1Cl	PLCg1 inh 9.8 | PLCgamma1 ctr inactive | PLCbeta3 conf inactive
CCOC(=O)N1CCN(C(=O)C[C@H]2C[C@@]3(C(=O)OC)C(=C[C@H](COCc4ccccc4)O[C@@H]3C)N(Cc3ccccc3)C2=O)CC1	none
COc1ccc(NS(=O)(=O)c2cccc(C(=O)NNC(=O)COc3ccccc3)c2)cc1	PLCg1 inh 9.6 | PLCgamma1 ctr inactive | PLCbeta3 conf inactive
CCC(C)[C@@H](C(=O)OC)N(Cc1cn(Cc2ccccc2)nn1)S(=O)(=O)c1ccccc1Br (some centres undefined)	none
O=C1C[C@@H](C(=O)Nc2ccc(Cl)cc2)[C@@H](c2ccccc2)O1	none
COc1cccc(N2CCN(S(=O)(=O)c3ccc4c(c3)oc(=O)n4C)CC2)c1	PLCg1 inh 11 | PLCgamma1 ctr inactive | PLCbeta3 conf inactive
CC(C)C[C@@H](CO)N1CCNCCC1=O	none
C[C@H](CO)N1C[C@H](C)[C@@H](CN(C)C(=O)Nc2ccccc2)Oc2c(NS(=O)(=O)c3ccc(F)cc3)cccc2C1=O	PLCb3 inh 11 | PLCgamma1 ctr inactive | PLCbeta3 conf inactive
Nc1ccc(-c2nc3cc([N+](=O)[O-])ccc3o2)cc1	none
CN(CCO)c1cccc2c1S(=O)(=O)N(Cc1cn(Cc3ccc(Cl)cc3)nn1)Cc1ccccc1O2	none
Cc1ccc(N2CC(C(=O)Nc3ccc(S(=O)(=O)N4CCCC4)cc3)CC2=O)cc1 (centres undefined)	PLCg1 inh 14.6 | PLCgamma1 ctr inactive | PLCbeta3 conf inactive

Screens as filed in PubChem.
